# Assay results from the supplement of paper PMC3334620.
# Over roughly 33,000 sequences, “E-score (-0.5 to 0.5)” has its median near -0.015; the highest 2% begin near 0.3. This excerpt belongs to a sample that is enriched for the highest values.
# Target: T1, Abf1 (UniProt P14164)
# T1 sequence: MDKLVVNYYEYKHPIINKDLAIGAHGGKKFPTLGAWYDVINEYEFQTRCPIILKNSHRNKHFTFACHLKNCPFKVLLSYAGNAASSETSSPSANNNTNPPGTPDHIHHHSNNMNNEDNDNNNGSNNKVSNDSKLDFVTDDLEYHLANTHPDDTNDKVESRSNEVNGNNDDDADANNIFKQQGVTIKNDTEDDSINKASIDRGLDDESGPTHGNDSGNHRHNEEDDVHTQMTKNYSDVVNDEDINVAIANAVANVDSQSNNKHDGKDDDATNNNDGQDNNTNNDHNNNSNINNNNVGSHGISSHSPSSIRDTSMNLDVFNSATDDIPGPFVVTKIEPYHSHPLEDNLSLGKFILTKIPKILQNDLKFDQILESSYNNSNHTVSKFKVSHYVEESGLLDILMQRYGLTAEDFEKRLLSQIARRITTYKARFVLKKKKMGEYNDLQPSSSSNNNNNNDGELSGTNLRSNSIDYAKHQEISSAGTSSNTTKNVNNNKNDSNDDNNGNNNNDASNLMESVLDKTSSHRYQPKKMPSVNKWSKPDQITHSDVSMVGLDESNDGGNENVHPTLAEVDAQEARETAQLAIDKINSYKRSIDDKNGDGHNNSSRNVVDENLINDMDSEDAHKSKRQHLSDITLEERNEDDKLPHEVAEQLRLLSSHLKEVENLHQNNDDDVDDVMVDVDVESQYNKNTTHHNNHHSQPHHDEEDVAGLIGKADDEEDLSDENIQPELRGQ
# Experiment: PBM E-score (8-mer binding enrichment) (E-score (-0.5 to 0.5)); higher = stronger / more preferred TF binding
# Conditions: protein concentration: 200 nM; construct: GST-full length
# Outline: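 For each ungapped eight-base word taken together with its reverse complement, the Universal PBM Analysis Suite assigned an E-score. Binding data came from GST-tagged yeast transcription factors, applied at about 100-200 nM, on universal all-10-mer Agilent arrays made double-stranded by primer extension. Fluorescent anti-GST marked bound protein, and scans were normalised with masliner.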
row,Sequence,PBM E-score
1,TCCGACGA,0.392
2,ATGTGATC,0.18
3,GCCCTACC,-0.149
4,CAGTCGAC,0.137
5,CATTTTGG,0.124
6,AGATCGCA,0.0409
7,CAAAATGA,0.275
8,AAGTGCCA,-0.105
9,GCATACGA,0.0403
10,TCCACGAA,0.352
11,ACCCGGGT,-0.155
12,AGATGACC,0.132
13,CAAATCCC,-0.184
14,ATTATTAG,0.164
15,ACATACGT,0.033
16,ACATCACG,0.231
17,AATAGTAC,0.132
18,CCCACGAA,0.316
19,CGTCGTGC,0.315
20,AACTCCTG,-0.177
21,ATATATAC,0.262
22,CCTGATGA,0.139
23,CAAGTGAC,0.242
24,AACGGCTA,0.193
25,GTAGTGAA,0.0467
26,GGTGCACA,-0.05

row,Sequence,PBM E-score
1,AGCAGATG,-0.0843
2,CACCAATG,0.0285
3,ATTATCAC,0.434
4,TACGACCA,0.242
5,GGTCGACA,-0.106
6,AAAATCAA,0.0207
7,ATGATAAA,0.406
8,AGGTTACT,0.024
9,GCATCCGA,-0.146
10,TAGTACCA,-0.0108
11,CTAAGCGC,-0.121
12,AAATTCGG,0.0545
13,CTGATCTA,-0.106
14,CTGACATC,-0.0102
15,CTCGTTGA,0.0588
16,ATCGACTA,0.029
17,GCCGAAAA,0.173
18,GTGATCAC,0.386
19,AACCGTGC,0.306
20,ATCGTTTA,0.321
21,CTAACCTC,-0.0908
22,GATCACCA,0.308
23,AGTATAAC,0.194
24,CATTATCC,0.262
25,AGCGATAG,0.0445
26,ATTTATCG,0.222

row,Sequence,PBM E-score
1,CGCTGTCC,0.108
2,GATGATAC,0.297
3,CCCGTACG,0.348
4,AAAGTGAC,0.343
5,CTCACCAG,-0.101
6,GTTCTGTA,-0.0186
7,AACGATAC,0.32
8,CGATATTA,0.326
9,AGCCGGTA,-0.013
10,CGTTACCC,-0.152
11,AAACGACA,0.321
12,CGTTGATC,0.247
13,CCTCACTA,0.159
14,GGATAATA,0.173
15,GCGTACTA,-0.0501
16,CCGCCGTA,0.0615
17,TCGACAAA,-0.0435
18,GCATGTCA,0.225
19,ACGTGTGA,0.213
20,ATGTTCGC,0.00598
21,ACTGACGA,0.305
22,AATAAAAT,0.2
23,TCGATTAA,0.0311
24,CAGTCGAG,-0.177
25,CGCAGATA,0.0501
26,ATAATTAA,0.274

row,Sequence,PBM E-score
1,GACAATCC,0.0976
2,AGAGTGTG,-0.158
3,CCACTGGC,-0.107
4,ATATACGC,0.146
5,CTCCATGC,-0.265
6,CGGTACGA,0.291
7,CGGGCGCA,-0.146
8,ATCTACGC,0.0634
9,CGTGGTAC,0.161
10,CTGACACC,-0.0573
11,AGGTTTGA,-0.188
12,GGTATGAC,-0.0891
13,AGACGACG,0.235
14,CGTACACC,-0.0081
15,AGAATGAT,0.33
16,CGTATGAC,0.334
17,CGAATGAA,-0.164
18,AATTCGGA,0.029
19,AGTATTGA,0.0838
20,AATCGTAT,0.297
21,AGTGTCAT,0.21
22,CCTCCCAC,-0.188
23,AGTACATA,0.0814
24,AAATATGC,0.0361
25,AATACTTC,-0.0521
26,AAGGGTTA,0.0193

row,Sequence,PBM E-score
1,ACTTATCC,0.11
2,CTTTGCAC,0.209
3,GCACACAA,-0.00644
4,CTGGTAAA,-0.16
5,GCTGGTTA,-0.0104
6,ATGATATC,0.362
7,GTACGACA,0.36
8,ATATAATA,0.0977
9,GATATCAC,0.414
10,AAGATCGT,0.332
11,GCGGCACA,0.112
12,ACTCGATA,0.199
13,GAGTGAGC,0.033
14,ACATGATC,0.292
15,CACGGCGA,0.305
16,ATCACGTC,0.336
17,AATTCCGT,0.115
18,CCGATCCG,-0.0938
19,CTATACGC,-0.0573
20,AGTGACCG,0.125
21,CTATGCAC,0.178
22,CGGATGAA,0.211
23,AATTTCAT,0.134
24,CAGATGAC,0.058
25,CTGATAAC,0.167
26,AATCGTGC,0.311

row,Sequence,PBM E-score
1,AATCACGG,0.213
2,CCTATTTC,0.095
3,CCGTCTAA,0.266
4,GCACGAAA,0.336
5,TCGACGCA,0.113
6,GCAGGGAC,-0.131
7,ACCCCCGT,-0.0911
8,ACATGTCA,0.221
9,ATTCTGTG,0.00625
10,AACGAAAC,0.101
11,CCTTATCA,0.236
12,ATTTATTG,0.0665
13,CTTGTCAA,0.0838
14,CGTCGTAG,0.192
15,AAGATGAA,-0.083
16,CTCGCGAC,0.238
17,GAGATCTA,-0.121
18,GGCATCAC,0.0726
19,CCATACGA,0.283
20,GTTGACGA,0.21
21,AGGTTATC,0.0463
22,AACGATAG,0.265
23,ATCACTTC,0.376
24,ACGAACAA,0.331
25,CAGCTATA,-0.191
26,CAGACGAA,0.324

row,Sequence,PBM E-score
1,CTGACGAC,0.228
2,AGAGAAGA,0.0299
3,GCTATCAC,0.211
4,ACGACGAC,0.292
5,CCGTCATC,0.128
6,GGGTCATA,-0.0763
7,ACCGTGCT,0.139
8,AAATACGT,0.039
9,ATCATCGG,0.116
10,CACGGTGA,0.308
11,GGGTGAAA,0.0485
12,CGTCGTAC,0.399
13,ACAGTCGC,-0.0877
14,ACTATCAT,0.184
15,CTATCATA,0.143
16,GATCACAA,0.26
17,CTAAGTGC,-0.0207
18,TACGAAGA,0.334
19,ACCTTTTG,-0.00807
20,ACCGTCAT,0.362
21,AGAATTTG,-0.0116
22,CCCAAAAG,-0.135
23,GGATAACA,0.0228
24,GGGTACGA,0.0568
25,CCGTGTCA,0.268
26,AATGAAAT,0.166

row,Sequence,PBM E-score
1,CCAGCACA,-0.0686
2,GTTCGAAC,0.21
3,CAGACCAA,-0.132
4,GCCCAAAA,-0.114
5,CACGAAAG,0.272
6,AATCGTGA,0.175
7,CGGACGAC,0.343
8,GATGGTGA,0.0135
9,ACGATATG,0.304
10,ATAGGCTC,-0.0801
11,AGTACGGA,0.118
12,AAATGATC,0.228
13,ACGACAAA,0.369
14,ATAATTAT,0.303
15,ATTCCGAA,0.0789
16,TCCGACCA,-0.143
17,CGGACGAG,0.191
18,GAGTGTCC,-0.0553
19,ATCATACG,0.315
20,GATATCGC,0.341
21,TATGATGA,0.313
22,CGGTGATA,0.334
23,TAGAAGCA,-0.0239
24,CTGGGCAA,-0.172
25,GATCGTAC,0.151
26,GCGTGGAA,-0.105

row,Sequence,PBM E-score
1,ATGTCATC,0.394
2,GTGTACGA,0.337
3,ACACGTGA,0.237
4,AGTATGAA,0.135
5,AAAGAGAG,-0.214
6,ATAAATTG,0.115
7,CGTACAAA,0.408
8,AATGAACT,-0.177
9,CACACGAC,0.295
10,AAGGGATA,0.0355
11,CAATGAGA,-0.0863
12,AACCGATT,0.0401
13,AGCGTGAC,0.186
14,AGCGATAT,0.352
15,TCAGCAGA,-0.0392
16,CTCACTGC,-0.0817
17,GTATGATA,0.327
18,AACTAGAG,-0.159
